Measured values reported in PubChem BioAssay AID720711 (National Center for Advancing Translational Sciences (NCATS), 2013).
The campaign covered roughly 360,000 compounds. About 290 (0.081%) were called active. This is one part of a sample in which actives are shown more often than they occur. Values without a mark were called inactive. Calls come from the whole dose curve; as a rule, active = well fitted activation curve with a large enough effect; inconclusive = small, poorly fitted or top-dose-only effect; inactive = no such curve, though single readings can be large or run the other way.

biological target: Rap guanine nucleotide exchange factor 4 (Homo sapiens) (UniProt Q8WZA2); assay: qHTS for Agonist of cAMP-regulated guanine nucleotide exchange factor 4 (EPAC2): primary screen; settings: biochemical qHTS; Potency: EPAC2 activation; series mostly up to 154 µM; activation: at the top concentration; note: nearly all actives have a fitted effect of over 50% in size
Sequence (Q8WZA2 whole entry, looked up): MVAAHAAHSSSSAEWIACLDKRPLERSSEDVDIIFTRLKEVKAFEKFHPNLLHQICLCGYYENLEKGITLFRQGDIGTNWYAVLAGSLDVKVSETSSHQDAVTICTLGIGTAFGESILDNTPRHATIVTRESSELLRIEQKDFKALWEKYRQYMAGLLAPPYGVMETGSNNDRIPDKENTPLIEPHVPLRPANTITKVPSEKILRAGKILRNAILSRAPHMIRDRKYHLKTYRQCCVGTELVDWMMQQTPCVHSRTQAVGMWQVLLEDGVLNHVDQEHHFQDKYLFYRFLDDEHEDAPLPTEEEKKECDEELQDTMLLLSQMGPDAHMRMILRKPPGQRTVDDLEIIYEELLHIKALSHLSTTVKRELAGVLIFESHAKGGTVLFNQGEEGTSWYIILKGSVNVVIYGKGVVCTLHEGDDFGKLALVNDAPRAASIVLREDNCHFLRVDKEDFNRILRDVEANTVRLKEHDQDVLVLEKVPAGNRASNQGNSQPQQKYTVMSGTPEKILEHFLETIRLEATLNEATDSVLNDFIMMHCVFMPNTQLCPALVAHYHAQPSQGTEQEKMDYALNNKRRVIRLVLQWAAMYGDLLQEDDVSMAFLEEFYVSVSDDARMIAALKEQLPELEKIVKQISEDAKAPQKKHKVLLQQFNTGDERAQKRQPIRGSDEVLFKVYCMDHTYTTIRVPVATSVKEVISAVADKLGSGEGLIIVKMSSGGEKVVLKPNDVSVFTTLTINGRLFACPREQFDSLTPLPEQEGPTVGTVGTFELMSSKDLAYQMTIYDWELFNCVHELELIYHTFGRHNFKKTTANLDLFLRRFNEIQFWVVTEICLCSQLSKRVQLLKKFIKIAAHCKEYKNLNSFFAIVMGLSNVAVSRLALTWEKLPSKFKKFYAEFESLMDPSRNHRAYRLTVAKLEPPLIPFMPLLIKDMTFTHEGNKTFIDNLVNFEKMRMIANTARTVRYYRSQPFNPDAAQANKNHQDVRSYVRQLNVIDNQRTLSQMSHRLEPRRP
Excerpt: In multi-cellular eukaryotic organisms, the effects of cAMP are transduced by two ubiquitously-expressed intracellular cAMP receptors, the classic protein kinase A/cAMP-dependent protein kinase (PKA/cAPK) and the more recently discovered exchange protein directly activated by cAMP/cAMP-regulated guanine nucleotide exchange factor (EPAC/cAMP-GEF). Both PKA and EPAC are ubiquitously expressed in all tissues, and an increase in intracellular cAMP levels will lead to the activation of both PKA and EPAC. Therefore, careful dissections of the individual role and relative contribution of EPAC and PKA within the overall cAMP signaling in various model systems are critical for further elucidating the mechanism of cAMP signaling. To date no EPAC-specific antagonists and agonist, as well as isoform-specific agonists have been reported, and developing EPAC-specific pharmacological probes to determine the physiological functions that EPAC play in the overall cAMP-mediated signaling remains a major challenge within the research field. Furthermore, identified regulators of EPAC may lead to new mechanism-based therapeutic strategies specifically targeting the EPAC / cAMP-signaling components as EPAC has been implicated to play important roles in major human pathological conditions such as diabetes, heart disease, and cancer.
This qHTS will be used to screen the Molecular Libraries Small Molecule Repository (MLSMR) as a concentration-titration series using the NCGC unique quantitative screening (qHTS) platform to find activators for EPAC2. In addition, this assay will also be used as a counterscreen for the EPAC1 qHTS. This fluorescent based assay is developed and validated for EPAC2 that measures exchange using EPAC effector Rap1 complex with BODIPY-GDP, a GDP analog with a tethered fluorophores. Activators are identified by monitoring the change in fluorescence signal as the exchanged free BODIPY-GDP has a reduced fluorescence compared to Rap1-bound BODIPY-GDP. […] in signal (activation) is the desired outcome for the EPAC2 agonist while no activity in this assay is desired for the EPAC1 agonist counterscreen.
[1] de Rooij, J., Zwartkruis, F. J., Verheijen, M. H., Cool, R. H., Nijman, S. M., Wittinghofer, A., and Bos, J.L. (1998) Nature 396, 474-477
[2] Kawasaki, H., Springett, G. M., Mochizuki, N., Toki, S., Nakaya, M., Matsuda, M., Housman, D. E., and Graybiel, A. M. (1998) Science 282, 2275-2279
NIH Chemical Genomics Center [NCGC]
NIH Molecular Libraries Probe Centers Network [MLPCN]
Assay Submitter (PI): Xiaodong Cheng, The University of Texas, Medical Branch
Briefly, three uL of reagents (100 nM EPAC2, 250 nM RAP1B-BODIPY-GDP, 50 uM GDP) were dispensed into a 1536-well Greiner black solid-bottom medium binding assay plate. Controls and test compounds (23 nL) were transferred to the plate via a Kalypsys pin tool equipped with a 1536-pin array. The plates were centrifuged at 1,000 rpm for 15 seconds followed by 5 minute incubation at room temperature. The assay plates were read at 5 minute intervals for 30 minutes in the ViewLux plate reader using 480nm excitation and 540nm emission filters. The results were normalized to the agonist positive control of 6.5 mM cAMP.
Potency is the fitted concentration of half-maximal effect.

Point of comparison: `O=C1[C@H]2[C@@H](c3ccc(C(F)(F)F)cc3)N[C@]3(CCCN(Cc4ccc(Cl)cc4)C3=O)[C@H]2C(=O)N1Cc1ccccc1`, “activation” value -2.98%. Against it:
- COc1cc(-c2nnn(CC(=O)NCc3ccccc3)n2)cc(OC)c1OC — lower, -6.33%
- COC(C(=O)NCc1ccccc1C)c1ccccc1 (centres undefined) — higher, -2.29%
- COc1ccc(NC(=O)CN(C)S(=O)(=O)c2ccccc2)cc1OC — higher, 15.6%
- CCN(C(=O)C1CCCN(c2nc(-c3ccc(OC)cc3)no2)C1)c1ccc(OC)cc1 (centres undefined) — higher, 13.2%
- CCc1cccc(OC2OC(CO)C(O)C(O)C2NC(C)=O)c1 (centres undefined) — higher, 12.7%
- CCN(Cc1ccccc1)S(=O)(=O)c1cc(C(=O)O)ccc1OC — higher, 4.83%
- COc1ccc(C)c(Cn2c(-c3nonc3N)nc3ccccc32)c1 — lower, -7.07%
- Cc1ccc2c(CC(=O)NCc3cccs3)coc2c1 — higher, 3.95%
- CCc1nn(CCCC(=O)NCc2ccc(C)cc2)c(=O)c2cc3occc3n12 — higher, 2.33%
- Cc1ccc(C(CNC(=O)Nc2ccccc2)N2CCN(C)CC2)cc1 (centres undefined) — higher, 6.7%
- O=C(O)C1OC(C(=O)O)C2C1C(F)(F)C2(F)F (centres undefined) — higher, 7.38%
- CN(CCNC(=O)c1cc2c(-c3ccccc3F)nn(C)c2s1)C1CCCCC1 — higher, 12%
- CCO[C@@H]1OC(C(=O)NC2CC2)=C[C@H](C)[C@H]1CCCO — higher, 5.29%
- Cc1nc(N)sc1-c1ccccc1 — higher, 2.75%
- O=C(CCc1ccccc1)Nc1ccnn1C1CCN(Cc2ccc(OCCO)cc2)CC1 — higher, 4.75%
- CC(C)(C)NC(=O)Cn1c(SCC(=O)Nc2nccs2)nc2ccccc21 — higher, 2.92%
- O=C1C=C(c2ccnc3cc(Cl)ccc23)C[C@@H](c2ccc3c(c2)OCO3)C1 — higher, 3.59%
- CCCCCC(=O)N1CCN(S(=O)(=O)c2ccc3c(c2)OCCCO3)CC1 — higher, 3.1%
- CC1(C)CN(CCc2ccccc2)C(=O)[C@H]1CC(=O)Nc1ccc(Br)cc1 — higher, 2.53%
- COc1ccc(N2C(=O)NC(NS(=O)(=O)c3ccc(Cl)cc3)(C(F)(F)F)C2=O)cc1 (centres undefined) — higher, 10.6%
- CCOC(=O)c1cnn(Cc2ccccc2Cl)c1N — higher, 1.13%
- CCOC(=O)c1ccccc1NC(=O)c1c(N)n(C)c(=O)[nH]c1=O — higher, 19.8%
- CN(C)NC(=O)c1csnc1-c1c(Cl)cccc1Cl — higher, 13.8%
- O=S(=O)(NCc1ccccc1Cl)c1cnc[nH]1 — lower, -3.43%
- CCc1nc2sc3c(Cl)ncnc3c2c2c1CCCC2 — higher, 10.5%
- COc1ccc(CNC(=O)C[C@H]2C[C@H](C(=O)N3CCOCC3)[C@@]3(CCC4CCCC4)c4[nH]c5ccc(Cl)cc5c4CCN3C2=O)cc1OC — higher, -2.39%
- c1ccc(C[C@H]2CNCCN2CCC23CC4CC(CC(C4)C2)C3)cc1 — higher, 8.44%
- Cn1c(=O)c2c(nc(N3CCCCCC3)n2CC(O)COc2ccc(Cl)cc2)n(C)c1=O (centres undefined) — lower, -12.2%
- CSCc1cc(N(C)C)nc(SCc2ccc(Cl)cc2Cl)n1 — higher, 12.8%
- CCCOc1ccc(Cc2c(Cl)nc(SC)nc2NC)cc1 — higher, 14.3%
- Cc1sc2ncn(CC(=O)NCCCC(=O)N3CCN(c4ccccc4F)CC3)c(=O)c2c1C — higher, 10.3%
- Cc1oc(C)c(C(=O)NCCCC(=O)O)c1C(=O)NCCCC(=O)O — higher, 3.93%
- O=CN1CCN(C(=O)c2ccc(Br)o2)CC1 — lower, -4.45%
- Cc1cc(C)c2oc(C(=O)Nc3ccc(S(=O)(=O)Nc4nccc(C)n4)cc3)cc(=O)c2c1 — lower, -3.06%
- COc1ccc(NC(=O)N(C)C[C@H]2Oc3ncc(C#C[C@@H](C)O)cc3C(=O)N([C@H](C)CO)C[C@H]2C)cc1 — higher, 6.02%
- CCCCN1C(=O)C(CC(=O)NC(c2ccccc2)c2ccccc2)CC(C(=O)N2CCOCC2)=C1C (centres undefined) — higher, 5.77%
- CC(C)(C)[C@H]1C=C(C(=O)NCc2ccccc2)O[C@@H](OCc2ccc(CO)cc2)C1 — higher, 9.55%
- NC(=O)c1ccccc1N=Cc1ccc2ccccc2c1 — lower, -7.1%
- O=C(Nc1ccc2c(c1)C(=O)OC2)Nc1cccc2ccccc12 — higher, 11.6%
- Cn1ccs/c1=N\S(=O)(=O)c1ccc(C(C)(C)C)cc1 — lower, -12.9%
- CC12c3ccccc3C(c3ccccc31)C1C(=O)N(Cc3cccnc3)C(=O)C12 (centres undefined) — higher, 7.76%
- Cc1cccc(-c2c(NC(=O)c3ccco3)oc3ccc(Cl)cc3c2=O)c1 — higher, 6.33%
- O=C(NCCCN1CCCCC1)C1CCCN(c2ncnc3c2nc2n3CCCCC2)C1 (centres undefined) — higher, 5.8%
- CC1CCC(CN2CCN=C2N(C)C)CC1 (centres undefined) — higher, 12.7%
- CC(Oc1ccc(Br)cc1)C(=O)NCC(c1ccco1)N1CCCCC1 (centres undefined) — higher, 14.4%
- O=C(c1ccccc1)C(Cn1cncn1)C(Sc1ccccc1)c1ccccc1 (centres undefined) — lower, -7.26%

In the case of `CCOC(=O)c1cc2n(c1N)-c1ccccc1C2=O`, the Potency is reported as 89.1 µM (active).
With `CCN(CC)CCCC(C)n1c2nc(=O)[nH]c(=O)c-2nc2cc(Cl)ccc21` (centres undefined) the Potency was 100 µM (active).
